The values that follow come from PubChem BioAssay.

The target of assay [1] is ATP-dependent translocase ABCB1 (Homo sapiens) (UniProt P08183). The assay is described as follows: MDR1 (ABCB1) efflux transporter inhibition, cell-based (AID 377; in the data active = fluorescence slope change above about 50%). The following applies: MDR1-expressing cells, fluorescent substrate accumulation slope; stronger effect = higher value; concentration not given here.
The nature of assay [2]: polyglutamine-triggered caspase-3 activation inhibitors, cell-based (AID 1583). Particulars: polyglutamine-induced caspase-3 activation, cell assay; stronger effect = higher value;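 tested at 10 µM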.
Assay [3] is described as follows: suppressors of polyQ aggregation in yeast, 75Q-TubU reporter (AID 1593). The following applies: Yeast 75Q polyglutamine aggregation reporter.
The nature of assay [4]: rescue of polyQ-huntingtin neuronal dysfunction in worms, whole organism, C. elegans mechanosensory neurons, N-terminal huntingtin (AID 1599). Particulars: touch response, stronger effect = higher value.
A short description of assay [5]: inhibitors of mitochondrial cytochrome c release, biochemical, purified mitochondria (AID 1603).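 Also: mouse liver mitochondria challenged with calcium chloride; signal normalized to the plate average as 100%.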 The following applies: stronger effect = lower value.
The nature of assay [6]: inhibitors of polyQ protein aggregation (AID 1604). Particulars: polyglutamine-induced protein aggregation inhibition assay; stronger effect = higher value; tested at 2.5 µM.
A short description of assay [7]: enhancers of glutamate uptake in motor neurons, MN-1 cell line (AID 1612).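 Also: tested at 1 µM final; 0% = mean of DMSO vehicle wells on each plate; positive means more glutamate uptake than control and negative means less.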 Particulars: MN-1 motor neuron cells, stronger effect = higher value.
Assay [8] is described as follows: reducers of polyQ inclusions in PC12 cells, cell-based, NGF-treated PC12, GFPQ80 (AID 1614).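 Also: lower means fewer inclusions and 0 means no inclusions at all.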 The following applies: PC12 NGF-treated GFP-polyQ80 inclusion reduction.
A short description of assay [9]: suppressors of polyglutamine aggregation in yeast, 75Q-TubH (AID 1616). Particulars: S. cerevisiae 75Q-TubH polyglutamine aggregation suppression; stronger effect = higher value.
Assay [10] can be described thus: liver-stage malaria parasite growth inhibition, primary screen, cell-based, HepG2, luciferase luminescence, HepG2 viability (AID 624349; in the data active = parasite load remaining mostly below about 12%, no sharp cut-off; inactive = mostly above about 10%;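 also: 100% = mean of DMSO negative control wells on the same plate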). Particulars: P. berghei liver stage in HepG2, luciferase luminescence, concentration not given here; parasite load remaining: stronger effect = lower value; viability: measured here: HepG2 viability without parasites.
Assay [11] can be described thus: sensitizers of A549 cells to miR-34 induction, primary screen, imaging, A549 dox-inducible miR-34, nuclei and caspase counts (AID 1347080;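 active = compounds whose cell count with miR-34 switched on is under 0.7 times the count with it off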). Particulars: A549 miR-34 inducible, Hoechst nuclei count, 48 h.
Assay [12] deals with NAD(+) hydrolase SARM1 (Homo sapiens) (UniProt Q6SZW1). The assay is described as follows: SARM1 TIR NADase inhibitors, cell lysate, NAD-Glo luminescence (AID 1508614;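 active = compound whose remaining NAD level is above about 45 nM, limit read from the data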;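 also: higher remaining NAD means stronger inhibition of SARM1 NADase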). The following applies: SAM-TIR HEK293T lysate NADase, at 1 µM, stronger effect = higher value.
Chain of NAD(+) hydrolase SARM1 (Homo sapiens) (Q6SZW1 whole entry, looked up): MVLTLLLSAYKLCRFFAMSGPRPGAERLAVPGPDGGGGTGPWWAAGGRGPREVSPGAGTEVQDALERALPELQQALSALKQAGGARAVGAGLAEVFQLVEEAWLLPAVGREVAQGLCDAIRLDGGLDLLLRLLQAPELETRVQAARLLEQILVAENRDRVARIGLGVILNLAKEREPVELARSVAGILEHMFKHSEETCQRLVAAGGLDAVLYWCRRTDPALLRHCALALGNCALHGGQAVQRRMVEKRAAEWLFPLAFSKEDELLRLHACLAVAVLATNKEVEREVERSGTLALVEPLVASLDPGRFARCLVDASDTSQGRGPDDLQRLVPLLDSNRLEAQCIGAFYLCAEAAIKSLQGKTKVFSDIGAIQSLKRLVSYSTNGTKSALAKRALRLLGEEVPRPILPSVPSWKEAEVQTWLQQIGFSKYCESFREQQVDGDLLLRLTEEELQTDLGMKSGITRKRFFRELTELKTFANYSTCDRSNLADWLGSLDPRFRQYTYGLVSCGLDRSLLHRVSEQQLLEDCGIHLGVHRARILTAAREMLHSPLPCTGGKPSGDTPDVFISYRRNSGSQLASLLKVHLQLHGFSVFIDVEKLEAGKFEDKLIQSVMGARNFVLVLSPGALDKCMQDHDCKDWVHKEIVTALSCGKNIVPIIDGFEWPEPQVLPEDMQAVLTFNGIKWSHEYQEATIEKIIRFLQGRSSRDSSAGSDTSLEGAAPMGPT
A short description of assay [13]: hESC survival regulators, cell-based (AID 493140).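 Also: cells exposed to compounds for four days before counting.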 The following applies: human embryonic stem cell survival screen; stronger effect = higher value.
Assay [14] deals with Mitogen-activated protein kinase 7 (Homo sapiens) (UniProt Q13164). The assay can be described thus: ERK5 transactivation activators in reporter cells, primary screen, cell-based, HTS (AID 1508626;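 active = luciferase signal above three times the same-plate solvent-only control wells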;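 also: luciferase driven by Gal4-ERK5 fusion binding five Gal4 sites before minimal TATA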). Particulars: HeLa Gal4-ERK5 transactivation, 18 h, at 5 µM, stronger effect = higher value.
Chain of Mitogen-activated protein kinase 7 (Homo sapiens) (Q13164 whole entry, looked up, the tested form may be a part): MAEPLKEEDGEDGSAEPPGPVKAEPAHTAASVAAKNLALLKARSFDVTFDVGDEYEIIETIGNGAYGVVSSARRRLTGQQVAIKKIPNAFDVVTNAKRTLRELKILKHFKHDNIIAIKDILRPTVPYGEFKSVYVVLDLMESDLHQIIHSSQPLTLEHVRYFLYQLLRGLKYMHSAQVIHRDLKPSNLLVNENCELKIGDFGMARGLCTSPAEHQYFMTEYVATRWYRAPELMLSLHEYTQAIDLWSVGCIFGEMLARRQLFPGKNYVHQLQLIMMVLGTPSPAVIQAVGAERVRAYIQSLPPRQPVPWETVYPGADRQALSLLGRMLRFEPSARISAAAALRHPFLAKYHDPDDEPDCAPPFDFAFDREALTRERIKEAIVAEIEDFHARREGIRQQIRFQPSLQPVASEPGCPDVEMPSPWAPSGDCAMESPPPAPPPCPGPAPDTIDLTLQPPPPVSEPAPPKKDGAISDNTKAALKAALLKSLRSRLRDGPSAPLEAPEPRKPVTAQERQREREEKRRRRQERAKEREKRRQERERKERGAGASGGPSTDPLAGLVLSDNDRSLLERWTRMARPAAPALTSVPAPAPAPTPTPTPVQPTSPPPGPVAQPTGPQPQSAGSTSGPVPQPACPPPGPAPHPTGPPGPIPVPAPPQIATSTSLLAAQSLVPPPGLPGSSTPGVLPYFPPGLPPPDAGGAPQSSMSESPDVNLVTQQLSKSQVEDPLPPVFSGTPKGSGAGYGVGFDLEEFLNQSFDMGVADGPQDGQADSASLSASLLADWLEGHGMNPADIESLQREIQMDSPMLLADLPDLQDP
Assay [15] is described as follows: survival rescue of mitochondrial mutant cells in low glucose, primary screen, MELAS cybrids, Rieske KO mouse fibroblasts, CellTiter-Glo (AID 1508586;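 active = mean z-score across replicates of 1.96 or higher in either the MELAS or the Rieske mutant cell line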;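 also: z relative to plate mean and SD of compound and empty wells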). On the technique in general: Cellular ATP, detected with luciferase, serves as a proxy for viable cell number.
Assay [16] in a line: kinase inhibitors against Plasmodium liver-stage infection, cell-based, known kinase inhibitor set, luminescence, hepatoma host viability (AID 624392).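 Also: infected cells incubated roughly two days before readout.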 The following applies: Plasmodium liver stage in hepatoma cells, luciferase luminescence, concentration not given here; liver cell % of control: measured here: host liver cell viability; parasite % of control: stronger effect = lower value.

Setting [17] is: stronger effect = lower value, cell number ratio, induced over uninduced.
The mark [18] stands for this setting: measured here: relative caspase fold change +Dox/-Dox.
[19] abbreviates: measured here: total cells with miR-34 induction, stronger effect = lower value.
[20] abbreviates: measured here: total cells without miR-34 induction.
[21] abbreviates: MELAS cybrid survival, CellTiter-Glo 48 h, stronger effect = higher value.
The mark [22] stands for this setting: Rieske KO mouse fibroblast survival, CellTiter-Glo 72 h.

Broadly, the inhibition is the change of the read-out against control, counted positive when it falls. The viability is a read-out of living cells in per cent, often relative to untreated cells.

Several values for one entry are separate records, joined by “and”; a condition that tells them apart may be missing. Identical values can stand only once. Results filed as inconclusive are left out. For some assays here: Potency and affinity values are given separately. Activity calls are given as the source filed them. Unless noted, no rule for the calls is given here.

Chain of ATP-dependent translocase ABCB1 (Homo sapiens) (P08183 whole entry, looked up): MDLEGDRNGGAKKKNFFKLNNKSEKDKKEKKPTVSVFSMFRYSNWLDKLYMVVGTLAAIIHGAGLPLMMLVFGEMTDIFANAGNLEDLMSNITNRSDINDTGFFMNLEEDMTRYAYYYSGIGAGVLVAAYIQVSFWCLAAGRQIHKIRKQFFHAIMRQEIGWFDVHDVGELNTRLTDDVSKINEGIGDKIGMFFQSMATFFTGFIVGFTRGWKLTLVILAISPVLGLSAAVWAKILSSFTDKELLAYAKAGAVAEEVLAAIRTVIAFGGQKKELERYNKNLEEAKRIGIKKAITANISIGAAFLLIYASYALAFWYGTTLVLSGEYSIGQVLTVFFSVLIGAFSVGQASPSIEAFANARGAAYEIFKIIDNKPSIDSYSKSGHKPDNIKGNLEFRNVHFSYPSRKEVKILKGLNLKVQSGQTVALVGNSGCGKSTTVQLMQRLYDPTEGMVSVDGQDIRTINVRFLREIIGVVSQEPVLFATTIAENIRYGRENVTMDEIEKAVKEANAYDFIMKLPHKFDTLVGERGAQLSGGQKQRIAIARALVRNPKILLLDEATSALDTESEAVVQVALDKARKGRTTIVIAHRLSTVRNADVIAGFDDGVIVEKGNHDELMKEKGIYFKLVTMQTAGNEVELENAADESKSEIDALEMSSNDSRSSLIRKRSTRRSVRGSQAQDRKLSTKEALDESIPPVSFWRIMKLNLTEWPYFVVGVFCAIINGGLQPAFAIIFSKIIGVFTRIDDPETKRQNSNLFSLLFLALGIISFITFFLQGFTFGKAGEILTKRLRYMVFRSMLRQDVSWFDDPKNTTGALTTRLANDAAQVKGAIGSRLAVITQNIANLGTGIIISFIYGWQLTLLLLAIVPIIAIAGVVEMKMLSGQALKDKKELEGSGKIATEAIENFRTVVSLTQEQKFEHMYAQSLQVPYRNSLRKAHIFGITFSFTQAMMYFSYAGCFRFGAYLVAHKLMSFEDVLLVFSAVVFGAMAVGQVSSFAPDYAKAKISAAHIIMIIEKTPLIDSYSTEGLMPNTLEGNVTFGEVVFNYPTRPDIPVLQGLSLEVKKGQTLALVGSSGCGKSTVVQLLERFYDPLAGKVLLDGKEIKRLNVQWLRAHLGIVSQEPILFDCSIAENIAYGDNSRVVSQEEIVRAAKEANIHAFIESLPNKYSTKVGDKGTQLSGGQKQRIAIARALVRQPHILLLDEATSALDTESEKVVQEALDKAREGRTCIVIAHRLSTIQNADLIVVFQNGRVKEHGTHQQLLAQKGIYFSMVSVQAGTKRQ

On to `CC[C@]12CCCN3CCc4c(n(c5ccccc45)[C@](O)(C(=O)OC)C1)[C@@H]32`, for which the fluorescence slope change in [1] was 15.4% (inactive). In addition, the inhibition in [2] was found to be 18.7%. The score in [3] turned out to be 1.6. In [4], this molecule returned a rescue above control of 4.14. Also, the cytochrome c release ratio in assay [5] amounted to 1.05. The molecule further came in with an inhibition of aggregation in [6] of 27%. For the same molecule, the glutamate uptake change in assay [7] was -2.93%. This molecule also had an inclusion score in [8] of 2.5. This molecule yielded an aggregation suppression score in assay [9] of 1.32. Also, the parasite load remaining in [10] was 112% (inactive) and 81.9% (inactive) and 58.4% (inactive). Besides, the viability in assay [10] is 102% and 72.1% and 74.9%. The figures for the fold change in assay [11] (setting [17]) and in assay [11] (setting [18]) were 0.786 (inactive) and 1.26, respectively. The cell count in assay [11] (setting [19]) was 7940; in assay [11] (setting [20]), 10100.
In the case of `O=C(c1cccnc1)N1CCOCC1`, the figures for the fold change in assay [11] (setting [17]) and in assay [11] (setting [18]) were 0.924 (inactive) and 0.837, respectively. Further, the cell count in assay [11] (setting [19]) is 7970; in [11] (setting [20]) it was 8630. For the same molecule, the remaining NAD in assay [12] was 10 nM (inactive).
As for `COc1ccc(-c2cc(=O)c3c(O)cc(O)cc3o2)cc1`, the inhibition in assay [2] is -17.1%. The molecule also yielded a score in [3] of 1.2. This molecule also came in with a rescue above control in assay [4] of 10.4. Moreover, the cytochrome c release ratio in [5] amounted to 0.89. The inhibition of aggregation in [6] was 41.2%. Besides, the glutamate uptake change in assay [7] is -9.64%. This molecule came in with an inclusion score in [8] of 2. In addition, the aggregation suppression score in [9] turned out to be 0.73. Moreover, the survival in [13] was 3.33 (inactive). For the same molecule, the parasite load remaining in assay [10] is 73.8% (inactive) and 91.5% (inactive). Besides, the viability in assay [10] is 92.5% and 92.4%. Further, the results for the fold change in assay [11] (setting [17]) and in assay [11] (setting [18]) were 0.79 (inactive) and 1.12, respectively. Also, the cell count was found to be 7540 in assay [11] (setting [19]) and 9550 in assay [11] (setting [20]). Besides, the luciferase signal in [14] was 40 AU (inactive).
Regarding `NC[C@@H]1O[C@H](O[C@H]2[C@@H](O)[C@H](O[C@@H]3[C@@H](O)[C@H](N)C[C@H](N)[C@H]3OC3O[C@H](CO)[C@@H](O)[C@H](O)[C@H]3N)O[C@@H]2CO)[C@H](N)[C@@H](O)[C@@H]1O` (stereo not given in full), the parasite load remaining in [10] is 69.5% (inactive). Besides, in assay [10], the viability turned out to be 103%. Also, the fold change was 0.833 (inactive) in assay [11] (setting [17]) and 1.19 in [11] (setting [18]). In addition, the cell count in assay [11] (setting [19]) worked out at 8720; in assay [11] (setting [20]), 10500. Moreover, the values for the z-score in [15] (setting [21]) and in assay [15] (setting [22]) were 0.673 (inactive) and -0.125, respectively.
Take `COc1ccc(C(=O)c2ccc(C)cc2)c(O)c1`: the fold change in assay [11] (setting [17]) was 0.81 (inactive); in [11] (setting [18]), 1.2. Besides, the figures for the cell count in assay [11] (setting [19]) and in assay [11] (setting [20]) were 4460 and 5510, respectively. Moreover, the remaining NAD in assay [12] is 10 nM (inactive).
For the molecule `COC(C(=O)N1Cc2[nH]nc(NC(=O)c3ccc(N4CCN(C)CC4)cc3)c2C1)c1ccccc1` (stereo not given), the liver cell % of control in [16] was 82.1% and 96.2% and 98.6%. Moreover, in assay [16], the parasite % of control is 40.2% (inactive) and 56.3% (inactive) and 75.4% (inactive). The fold change is 1.01 (inactive) in assay [11] (setting [17]) and 0.994 in [11] (setting [18]). Besides, the values for the cell count in [11] (setting [19]) and in assay [11] (setting [20]) were 1850 and 1820, respectively. Besides, the figures for the z-score in assay [15] (setting [21]) and in [15] (setting [22]) were 1.1 (inactive) and -2.53, respectively.
Regarding `CN(C)CCC(CSc1ccccc1)Nc1ccc(S(=O)(=O)NC(=O)c2ccc(N3CCN(Cc4ccccc4-c4ccc(Cl)cc4)CC3)cc2)cc1[N+](=O)[O-]` (stereo not given), in [16], the liver cell % of control is 65.5% and 90.4% and 88.4%. Also, the parasite % of control in assay [16] is 27.6% (inactive) and 29.4% (inactive) and 37% (inactive). Also, the fold change was 0.995 (inactive) in assay [11] (setting [17]) and 0.778 in assay [11] (setting [18]). In addition, the results for the cell count in assay [11] (setting [19]) and in assay [11] (setting [20]) were 5830 and 5860, respectively. Further, the z-score in assay [15] (setting [21]) is -0.297 (inactive); in assay [15] (setting [22]), -2.14.
